# Laboratory results as given in PubChem BioAssay AID1259415 (National Center for Advancing Translational Sciences (NCATS), 2018).
# The whole screen tested about 410,000 compounds, of which about 18,000 (4.4%) were called active. About 7% were inconclusive and are not listed. Only a selection was taken, and actives are over-represented in it overall. Values without a mark were called inactive. Rule as the data show it: active = activity change below about -60%; inconclusive = no clear call, values can overlap the other calls; inactive = above about -39%.
# Assay: qHTS Assay for inhibitors of the human cytomegalovirus (HCMV)
# Conditions: HFF cells, HCMV-luciferase reporter, 72 h; at 57.5 µM; stronger effect = lower value
# Description: NCGC Assay Overview: Infection with human cytomegalovirus (HCMV) continues to pose significant threats for pregnant women and immunocompromised hosts. HCMV causes serious morbidity and mortality in transplant recipients, and congenital HCMV is the leading infectious cause of mental retardation and deafness in children. In the 1990s, the annual costs associated with the disease burden of congenital CMV were estimated at around $2 billion. A HCMV vaccine is not available yet and HCMV therapies result in intolerable side effects and emergence of drug resistant viruses. […] Towards this goal we have developed and characterized a luciferase HCMV reporter that was initially used in 96 well plates and then optimized to 1536-well plates for utilization in screening of the MLSMR collection, the NGCG diversity collection and the NCGC Pharmaceutical Collection of approved and investigational drugs.
# NCGC Assay Protocol Summary:
# This is a cell-based assay for HCMV inhibition in HFFs cells. The screening used 2 compound doses and the HCMV-luciferase at MOI of 1 PFU/cell. Cells were treated and infected with HCMV. At 72 h post infection cell lysates were collected and luciferase activity was determined using the Glomax-Multi + Detection System (Promega, Madison, WI). Data were normalized to the controls for basal activity (buffer only) and known HCMV inhibitors Salinmoycin.
# 1536-well assay protocol for the assay:
# (1) Add 3 ul CMV/HFF cell culture. 1000 cells/well in DMEM nirmal media.
# (2) Incubate 16 hr at 37C.
# (3) Add 23 nl control compound, 10uM of Salinomycin.
# (4) Add 23 nl compounds in DMSO solution.
# (5) Add 3 ul CMV suspension. Final 1 puf/ul, Virus stock 2000pfu/ul
# (6) Incubate 72 hrs at 37C.
# (7) Add 4 ul OneGlo Luc Reagent.
# (8) Incubate 5 min at room temperature.
# % is scaled to controls: 0 for no effect and ±100 for the full control effect.
row,Structure (SMILES),"activity change, negative = inhibition"
1,COc1ccccc1-c1noc(CSc2nnc(-c3ccccc3)n2-c2ccc(C)c(C)c2)n1,4.88%
2,Cc1ncsc1CCCl,-26.8%
3,CCOC(=O)c1cccc(NS(=O)(=O)c2cc(-c3cnc(C)o3)ccc2OC)c1,-8.81%
4,Oc1ccc(N2CCN(C(=S)NCc3ccccc3)CC2)cc1,-63.6% (active)
5,CC(=O)c1ccc(NC(c2ccc(F)cc2)c2nnc(-c3ccccc3)o2)cc1 (stereo not drawn),16.8%
6,COc1cc(C(=O)N2CCC(c3ccncc3)CC2)cc(OC)c1OC,18%
7,CC(C)Oc1ccccc1C(=O)NC(CO)C(=O)O (stereo not drawn),0.22%
8,O=C(CSc1nc2nccnc2c(=O)n1Cc1cccs1)Nc1ccccc1F,-31.3%
9,O=C(Nc1ccc(O)c(-c2nc3ccccc3o2)c1)c1ccc(-c2cccc(Cl)c2)o1,11.5%
10,COc1ccc(-c2c3c(=O)n(C)c(=O)n(C)c3c3c(C)nc4ccccc4n23)cc1,6.41%
11,CC(=O)Nc1ccc(NC(=O)COC(=O)C2CCC(C(C)(C)C)CC2)cc1 (stereo not drawn),-11.6%
12,CCOC(=O)Nc1ccc2c(c1)N(C(=O)CCCl)c1ccccc1[S@]2=O,-102% (active)
13,COc1ccc(-c2nc(S(=O)(=O)c3ccccc3)c(N3CCCCC3)o2)cc1,-14.3%
14,COc1ccc(C)cc1NC(=O)C(=O)NCCc1sc(-c2cccc(C)c2)nc1C,-4.02%
15,Cn1c(N)c(C(=O)COC(=O)c2cnc(Cl)c(Cl)c2)c(=O)n(C)c1=O,-99.9% (active)
16,Cc1cccc(NC(=O)CSc2nc3c(oc4ccccc43)c(=O)n2-c2ccc(F)cc2)c1,-12%
17,NC1=NC(c2cc(F)cc(F)c2)n2c(nc3ccccc32)N1 (stereo not drawn),-1.84%
18,O=C(OCC(O)C(O)COC(=O)c1ccccc1)c1ccccc1 (stereo not drawn),4.04%
19,CCOc1ccccc1NC(=O)CN1CCN(S(=O)(=O)c2ccc(Br)cc2)CC1,-1.48%
20,COc1ccc(-c2csc(NC3OC(=O)c4ccccc43)n2)cc1 (stereo not drawn),-107% (active)
21,COc1ccc(NC2=CC(=S)NC(C)(C)C2)cc1,42.8%
22,COc1ccc(S(=O)(=O)N2CCOCC2)cc1NC(=O)CSc1cc(C)ccc1C,-10.1%

row,Structure (SMILES),"activity change, negative = inhibition"
1,O=c1[nH]c(=O)n(CCc2ccc(F)cc2)c(O)c1/C=N/N1CCCCC1,-4.21%
2,O=C(N/N=C/c1ccccn1)c1cccc(NC(=O)c2ccc(Cl)cc2)c1,-69.8% (active)
3,O=C(NCCCO)C(=O)Nc1c2c(nn1-c1ccc(F)cc1)CSC2,-5.08%
4,CN(C)CCCNC(=S)N1CCN(c2nc(-c3ccccc3)cs2)CC1,-3.01%
5,CCOC(=O)c1c(C)[nH]c(C)c1S(=O)(=O)N(C)CC(=O)N1CCN(c2ccccc2)CC1,-3.36%
6,CCn1c(NC(=O)c2ccccc2)c(-c2cccs2)c(=O)c2ccccc21,25.8%
7,O=C(CSc1n[nH]c(-c2ccccc2)n1)N1CCCCC1,61.5%
8,Cc1ccccc1NC(=O)c1cc2c([nH]c1=O)CC(C)(C)CC2=O,43%
9,CCCCN1C(=O)c2[nH]nc(-c3ccccc3O)c2C1c1cccc(OCc2ccccc2)c1 (stereo not drawn),-19%
10,O=C(CN1CCN(Cc2ccc(F)cc2Cl)C1=O)NCc1cccs1,-20.5%
11,COc1cccc(-c2nc3ccc(N4CCN(C)CC4)cc3[nH]2)c1,-68.2% (active)
12,O=C(c1ccc2c(c1)N(Cc1ccccc1)C(=O)c1ccccc1S2(=O)=O)N1CCCC1,-21.3%
13,Cc1ccc(Cc2nnc(SCC(=O)Nc3ccccc3C)[nH]c2=O)cc1,-1.67%
14,O=C(/C=C/Sc1ncn[nH]1)c1ccc(Cl)cc1,-76.4% (active)
15,CC(C)N(C(=O)Cn1c(SCC(=O)N2CCN(c3ccccc3)CC2)nc2ccccc21)C(C)C,-20.6%
16,CC(C)Oc1ccc(NC(=O)c2cc3ccccc3o2)cc1,84.8%
17,COc1cc(OC)cc(C(=O)Nc2nnc(SCC(=O)NCC3CCCO3)s2)c1 (stereo not drawn),-2.96%
18,CN1CCN(Cc2nc3cc(NC(=O)COc4ccc([N+](=O)[O-])cc4)ccc3n2C)CC1,18.6%
19,CCOCCCNC(=O)c1c(NC(=O)c2nc(SC)ncc2Cl)sc2c1CCCC2,47.5%
20,COc1cc(Cl)c(C)cc1NC(=O)CCc1nc2cccnc2n1Cc1cccs1,11%
21,CCCCCOc1ccc(CSC2=NCCN2)cc1[N+](=O)[O-],9.19%
22,Cc1ccc(Cn2cc(CCC(=O)NCc3ccc(OC(C)C)cc3)c3ccccc32)cc1,4.19%

row,Structure (SMILES),"activity change, negative = inhibition"
1,Cc1ccc(CS(=O)(=O)c2ncc(Cl)c(C(=O)Nc3nnc(C)s3)n2)cc1,-111% (active)
2,CCCSC1=C(C#N)C(c2ccccc2C)C(C(=O)OC)C(=O)N1 (stereo not drawn),-10.3%
3,Cc1cc(C)cc(NC(=O)Cn2c(=O)c3ccccc3n3nncc23)c1,2.01%
4,CCc1nc2nc(C)cc(Nc3ccc(F)c(Cl)c3)n2n1,-29.5%
5,CCCCCn1c(=O)[nH]c2cc(C(=O)Nc3cc(C)cc(C)c3)ccc2c1=O,-0.639%
6,Cc1ccccc1NC(=O)Cn1c(=O)n(CCCCC(=O)NCc2ccccc2Cl)c(=O)c2ccccc21,0.203%
7,O=C(CCC1CCCN(C(=O)c2ccc(F)c(F)c2)C1)N1CCN(c2ccccn2)CC1 (stereo not drawn),-29.8%
8,CCc1ccc(NC(=O)CCNS(=O)(=O)c2cccs2)cc1,24.2%
9,CC(O)(c1cccc(F)c1)c1nc(-c2ccc3c(c2)OCO3)cs1 (stereo not drawn),-11.8%
10,COc1ccc(C(=O)Nc2cc(S(=O)(=O)N3CCCC3)ccc2Cl)cc1,-31.9%
11,NS(=O)(=O)c1ccc(CNC(=O)c2cnccn2)cc1,8.17%
12,CC(C)c1ccc(S(=O)(=O)N2CCN(C(=O)c3ccc(N4CCCC4)c([N+](=O)[O-])c3)CC2)cc1,-16.3%
13,CCC(C)(O)C(=O)OC1C(=O)OC2CC3C(C)=CC(=O)C(O)C3(C)C3C4(O)OCC23C1C(C)C4O (stereo not drawn),-96.7% (active)
14,CCOC(=O)c1ccccc1NC(=O)c1sc2nc(-c3ccc(F)cc3)cn2c1C,-4.65%
15,COc1ccc(/C=C/c2noc(-c3ccccc3O)n2)cc1OC,63.9%
16,Cc1c(C(=O)N2CCCC2)oc2c1-c1nn(CC(=O)NCc3ccc(OC(C)C)cc3)cc1CC2,-68.3% (active)
17,Cc1cc(C)n(CC(=O)Nc2ccc([N+](=O)[O-])cc2)n1,-4.15%
18,COCCNC(=S)N(CCc1c(C)[nH]c2ccc(C)cc12)Cc1cccnc1,5.87%
19,CC1CCC(NS(=O)(=O)c2ccc3c(c2)CC(=O)N3)CC1 (stereo not drawn),23.2%
20,C=CCN1C(=O)C(O)(CC(=O)c2ccccn2)c2ccccc21 (stereo not drawn),51.3%
21,Cc1ccoc1C(=O)Nc1cccc(Oc2ccccc2)c1,16.8%
22,CC(C)Nc1nnc(SCC(=O)/C=C2\N(C)c3ccccc3C2(C)C)s1,-65.1% (active)

row,Structure (SMILES),"activity change, negative = inhibition"
1,CCN(CC(=O)Nc1c(F)cccc1F)C(=O)c1cnc(C)cn1,-12.6%
2,CCN1C(=O)c2ccccc2S(=O)c2ccc(C(=O)NCc3ccc(F)cc3)cc21 (stereo not drawn),6.08%
3,CC(Cc1ccccc1)NCCC(c1ccccc1)c1ccccc1 (stereo not drawn),-91.4% (active)
4,CCN(CC)c1ccc(/C=N/Nc2nc(C)cc(C)n2)c(O)c1,-102% (active)
5,CCCCC(CC)CNC(=O)C1CCN(S(=O)(=O)c2cccc3nsnc23)CC1 (stereo not drawn),-8.64%
6,C[n+]1ccc(/C=C/c2c[nH]c3ccccc23)cc1,-99.1% (active)
7,COc1ccc(C(C)(C)C)cc1NC(=O)CN(C)C1=NS(=O)(=O)c2ccccc21,6.84%
8,Cc1ccc(NC(=O)CCNC(=O)c2ccc([N+](=O)[O-])cc2)cc1S(=O)(=O)N1CCOCC1,-102% (active)
9,COc1ccc(-n2c(SCC(N)=O)nc3c(oc4ccccc43)c2=O)cc1,-15.1%
10,CCOc1ncccc1C(=O)Nc1ccc(S(=O)(=O)Nc2nc(C)cc(C)n2)cc1,4.63%
11,COc1ccc(C(F)(F)F)cc1NC(=O)c1sc2nc(-c3cccs3)ccc2c1N,14.5%
12,O=C(CC(CC(=O)c1ccccc1)c1ccco1)c1ccccc1,-38.2%
13,CS(=O)(=O)N(CC(=O)N/N=C/c1ccccn1)c1ccc(Oc2ccccc2)cc1,-1.4%
14,COc1ccc(CCNC(=O)NS(=O)(=O)c2ccc(C)cc2)cc1OC,12.4%
15,COc1ccc(-c2nn(CC(=O)Nc3ccccc3F)c3c2cnc2ccc(F)cc23)cc1,39.2%
16,O=C(Nc1ccc(N2CCN(C(=O)c3ccccc3)CC2)c(Cl)c1)c1cccnc1,-70.9% (active)
17,COCCCNC(=O)c1c(NC(=O)c2cc(=O)c3cc(C)c(C)cc3o2)sc2c1CCCC2,11.5%
18,O=C(NCc1ccccc1)c1cc(-c2cccc(Cl)c2)on1,21.7%
19,COc1ccc(CCNC(=O)Cn2c(=O)cc(C(F)(F)F)c3c(C)nn(C)c32)c(OC)c1,21.9%
20,O=C(Nc1ccc(F)cc1F)c1cnn(-c2ccc(F)cc2)c1-n1cccc1,-4.17%
21,CSCC[C@H](NC(=O)NCCc1ccc(F)cc1)C(=O)O,-21.4%
22,COC(=O)CNC(c1ccccc1Cl)c1cc(Br)ccc1NC(=O)CCN1CCOCC1 (stereo not drawn),-21.3%
